According to PubChem BioAssay:
The source made the active and inactive calls.

Columns and labels:
[1] = tested on: Human papillomavirus type 1a protein E7 (residues 44-93); assay: HPV1a E7 fragment binders on microarrays, primary screen, biochemical, small-molecule microarray, residues 44-93, 635 nm fluorescence (AID 1108); settings: small-molecule microarray binding, fluorescence 635 nm; higher = more signal;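 also: E7 fragment applied at 1 µg/mL in TBST for 1 h at 4 C; score combines spot fluorescence with its signal to noise ratio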
[2] = modulators of HCV replicon luciferase signal, primary screen, HCV replication inhibitor project, Huh7 cells, luciferase reporter (AID 1109); settings: 48 h, higher = more signal;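 also: huh7 hepatoma cells harbouring a luciferase neomycin HCV replicon reporter; luciferase luminescence as measure of HCV replicon replication; test concentration not given here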
[3] = molecular target: Left-right determination factor 2 (Homo sapiens) (UniProt O00292); assay: LEFTY2 binders on small-molecule microarrays, primary screen, biochemical, small-molecule microarray, 635 nm fluorescence scan (AID 1110); settings: LEFTY2 binding, higher = more signal
[4] = molecular target: Calmodulin-1 (Homo sapiens) (UniProt P0DP23); assay: CALM1 binders on microarrays, EGTA buffer, profiling panel, biochemical, small-molecule microarray, Cy5-labelled CALM1 (AID 1111); settings: Cy5-CALM1 binding fluorescence, higher = more signal;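 also: labelled calmodulin applied in Tris saline Tween buffer holding calcium plus EGTA and DTT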
[5] = molecular target: Calmodulin-1 (Homo sapiens) (UniProt P0DP23); assay: calcium-bound CALM1 binders on microarrays, profiling panel, artefact control for SMM control-protein annotation, biochemical, small-molecule microarray, Cy5-labelled CALM1, plus calcium (AID 1112); settings: Cy5-CALM1 binding fluorescence, higher = more signal;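 also: score merges spot fluorescence with signal to noise from triplicate slides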
[6] = small-molecule microarray binders of probe aWnt5a, primary screen, biochemical, biotinylated probe, 635/667 nm fluorescence (AID 1113); settings: higher = more signal;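 also: score merges 667 nm fluorescence intensity with signal-to-noise per printed feature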
[7] = small-molecule microarray binders of probe aShh, primary screen, biochemical, biotinylated probe, 635/667 nm fluorescence (AID 1114); settings: higher = more signal;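 also: probe is biotin-labelled aShh protein from a stem cell growth factor screen; measures binding of labelled protein to compounds printed on the slide; score merges feature fluorescence at 667 nm with signal-to-noise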
[8] = small-molecule microarray binders of probe aNog, primary screen, biochemical, biotinylated probe, 635/667 nm fluorescence (AID 1115); settings: higher = more signal;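 also: probe is biotinylated aNog protein used at 0.15 µg/mL for 1 h at 4 C; z-score combines 667 nm fluorescence of each spot with its signal to noise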
[9] = molecular target: Torsin-1A-interacting protein 1 (Homo sapiens) (UniProt Q5JTV8); assay: LAP1 binders from COS7 cell lysate, primary screen, small-molecule microarray, 635/667 nm fluorescence (AID 1116); settings: COS7-hLAP1 lysate binding, 635 nm fluorescence, higher = more signal
[10] = molecular target: Alpha-bungarotoxin (Bungarus multicinctus) (UniProt P60615); assay: alpha-bungarotoxin binders on microarray, profiling panel, artefact control for SMM control protein annotation, biochemical, small-molecule microarray, Alexa647 label, 635/667 nm fluorescence (AID 1117); settings: alpha-BTX-A647 binding fluorescence, higher = more signal
Albumin (Bos taurus) = Albumin (Bos taurus) (UniProt P02769); assay: bovine serum albumin binders on microarray, profiling panel, artefact control for SMM control protein annotation, biochemical, small-molecule microarray, Alexa647 label, 635/667 nm fluorescence (AID 1118); settings: BSA-A647 binding, fluorescence 635 nm, higher = more signal;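 also: score merges 667 nm emission intensity and signal-to-noise per printed compound spot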
[11] = small-molecule microarray binders of probe aXIP, primary screen, biochemical, NeuroSMM set, 635/667 nm fluorescence (AID 1119); settings: higher = more signal, called active from +8 up or from −8 down;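 also: probe is the protein aXip251-270 applied at 1 µg/mL to compound-printed slides; binding of probe to printed compounds measured as 667 nm fluorescence plus signal to noise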
[12] = small-molecule binders of probe aNOTCH3, primary screen, biochemical, small-molecule microarray, 635/667 nm fluorescence (AID 1120); settings: higher = more signal;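 also: probe is a biotin-tagged antibody raised against NOTCH3 rather than NOTCH3 protein; score merges spot fluorescence near 667 nm with spot signal to noise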
[13] = small-molecule binders of probe aNOTCH2, primary screen, biochemical, small-molecule microarray, 635/667 nm fluorescence (AID 1121); settings: higher = more signal;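 also: score merges feature fluorescence read at 667 nm with its signal to noise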
[14] = molecular target: Carbonic anhydrase 2 (Homo sapiens) (UniProt P00918); assay: CAII small-molecule binders, profiling panel, biochemical, small-molecule microarray, Alexa647-labelled CAII (AID 1122); settings: CAII-A647 binding fluorescence, higher = more signal
[15] = COS7 lysate on small-molecule microarray, probe aHis, 635 nm (AID 1123); settings: COS7 cell lysate, fluorescence, higher = more signal;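 also: z-score combines 667nm fluorescence intensity with signal-to-noise per printed compound spot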
[16] = compound binding in COS7 lysate, probe aLAP1, primary screen, cell lysate, small-molecule microarray (AID 1124); settings: probe aLAP1, fluorescence, higher = more signal;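 also: lysate comes from COS7 cells expressing LAP1 and is applied at 0.3 µg/mL; score merges spot fluorescence near 667 nm with signal-to-noise over triplicate slides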
Sam68 (KHDRBS1) = assay: Sam68 small-molecule binders, primary screen, biochemical, small-molecule microarray, 635 nm fluorescence (AID 1125); settings: small-molecule microarray binding, higher = more signal;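 also: score merges 667 nm channel intensity with signal to noise over triplicate slides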
[17] = tested on: Chordin-like protein 2 (CHRDL2); assay: CHRDL2 small-molecule binders, primary screen, biochemical, small-molecule microarray, 635 nm fluorescence (AID 1126); settings: small-molecule microarray binding, fluorescence 635 nm; higher = more signal;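 also: printed compound slides probed with Chrdl2 protein at 4 µg/mL for 1 h at 4 C; score merges 667 nm emission intensity with signal to noise over three replicate slides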
[18] = molecular target: Concanavalin-A (Canavalia ensiformis) (UniProt P02866); assay: ConA small-molecule binders, primary screen, artefact control for SMM control protein annotation, biochemical, small-molecule microarray, Alexa647 label, 635 nm (AID 1127); settings: ConA-A647 binding fluorescence, higher = more signal;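 also: z combines 667 nm emission intensity with signal-to-noise across three replicate slides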
Concanavalin-A (Canavalia ensiformis), sequence (P02866 whole entry, looked up): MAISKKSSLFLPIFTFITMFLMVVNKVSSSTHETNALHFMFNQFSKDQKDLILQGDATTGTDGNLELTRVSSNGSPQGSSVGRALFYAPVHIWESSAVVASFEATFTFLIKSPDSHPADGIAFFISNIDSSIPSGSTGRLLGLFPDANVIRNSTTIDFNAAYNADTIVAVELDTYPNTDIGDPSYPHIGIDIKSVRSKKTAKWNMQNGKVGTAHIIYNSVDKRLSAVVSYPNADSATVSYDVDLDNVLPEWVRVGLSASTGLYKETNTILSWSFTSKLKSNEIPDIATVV

Albumin (Bos taurus), sequence (P02769 whole entry, looked up): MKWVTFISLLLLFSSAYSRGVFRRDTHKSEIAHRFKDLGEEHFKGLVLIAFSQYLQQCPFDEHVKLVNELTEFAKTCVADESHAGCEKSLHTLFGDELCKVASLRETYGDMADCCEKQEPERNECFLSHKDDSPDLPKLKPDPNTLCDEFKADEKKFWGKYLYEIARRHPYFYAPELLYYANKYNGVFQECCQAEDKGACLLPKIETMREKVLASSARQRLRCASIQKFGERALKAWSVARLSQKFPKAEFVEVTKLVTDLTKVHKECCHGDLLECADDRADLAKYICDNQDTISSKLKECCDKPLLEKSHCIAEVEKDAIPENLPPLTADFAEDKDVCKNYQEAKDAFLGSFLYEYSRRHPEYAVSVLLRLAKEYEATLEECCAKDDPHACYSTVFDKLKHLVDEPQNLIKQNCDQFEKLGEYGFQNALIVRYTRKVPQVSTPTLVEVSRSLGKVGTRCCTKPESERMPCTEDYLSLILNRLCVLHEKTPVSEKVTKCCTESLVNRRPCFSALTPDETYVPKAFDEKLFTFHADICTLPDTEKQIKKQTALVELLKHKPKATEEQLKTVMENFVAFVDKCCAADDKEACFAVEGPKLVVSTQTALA
Left-right determination factor 2 (Homo sapiens), sequence (O00292 whole entry, looked up): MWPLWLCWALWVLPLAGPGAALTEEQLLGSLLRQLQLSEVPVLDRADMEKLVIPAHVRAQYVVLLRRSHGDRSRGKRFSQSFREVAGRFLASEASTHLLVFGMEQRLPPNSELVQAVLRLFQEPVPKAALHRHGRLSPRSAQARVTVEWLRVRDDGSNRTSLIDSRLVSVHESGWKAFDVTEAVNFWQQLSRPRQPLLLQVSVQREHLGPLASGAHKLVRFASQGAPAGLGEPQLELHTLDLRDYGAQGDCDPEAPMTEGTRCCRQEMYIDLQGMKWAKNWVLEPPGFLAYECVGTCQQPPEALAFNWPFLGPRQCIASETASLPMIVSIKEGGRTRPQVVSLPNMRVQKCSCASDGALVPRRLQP
Torsin-1A-interacting protein 1 (Homo sapiens), sequence (Q5JTV8 whole entry, looked up): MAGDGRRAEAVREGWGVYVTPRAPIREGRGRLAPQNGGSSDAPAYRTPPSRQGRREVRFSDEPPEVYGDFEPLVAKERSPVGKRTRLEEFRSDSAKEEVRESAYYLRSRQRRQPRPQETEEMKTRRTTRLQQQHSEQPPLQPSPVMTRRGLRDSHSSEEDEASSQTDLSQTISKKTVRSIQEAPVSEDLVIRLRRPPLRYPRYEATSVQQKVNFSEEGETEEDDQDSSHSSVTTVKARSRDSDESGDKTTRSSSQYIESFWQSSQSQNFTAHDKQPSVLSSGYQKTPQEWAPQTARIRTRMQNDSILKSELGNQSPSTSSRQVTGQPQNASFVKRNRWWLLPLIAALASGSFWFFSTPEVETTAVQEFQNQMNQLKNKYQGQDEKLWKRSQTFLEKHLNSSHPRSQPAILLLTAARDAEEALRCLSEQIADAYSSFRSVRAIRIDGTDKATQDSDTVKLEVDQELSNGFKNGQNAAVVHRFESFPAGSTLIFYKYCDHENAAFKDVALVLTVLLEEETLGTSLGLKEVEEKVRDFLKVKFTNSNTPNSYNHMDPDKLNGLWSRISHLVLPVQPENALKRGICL
Alpha-bungarotoxin (Bungarus multicinctus), sequence (P60615 whole entry, looked up): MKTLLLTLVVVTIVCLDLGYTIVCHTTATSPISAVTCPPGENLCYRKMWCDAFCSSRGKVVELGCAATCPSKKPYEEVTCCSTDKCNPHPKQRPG

Compound	composite z-score [1]	z-score [2]	composite z-score [3]	composite z-score [4]	composite z-score [5]	composite z-score [6]	composite z-score [7]	composite z-score [8]	composite z-score [9]	composite z-score [10]	composite z-score (Albumin (Bos taurus))	composite Z-score [11]	composite z-score [12]	composite z-score [13]	composite z-score [14]	composite z-score [15]	composite z-score [16]	composite z-score (Sam68 (KHDRBS1))	composite z-score [17]	composite z-score [18]
COc1ccc([Si](C)(C)[C@H]2[C@H](CC(=O)N3Cc4ccccc4C[C@H]3CO)O[C@@]3(C(=O)N(Cc4ccc(N5CCOC5=O)cc4)c4ccccc43)[C@@H]2C)cc1	0.559	-4.15	0.843	-0.766	-0.665	-0.0944	-0.0769	-0.267	0.612	1.22	-0.153	0.949 (inactive)	-0.0106	-0.0249	0.444	0.591	0.246	1.33	1.32	1.05
COC(=O)[C@@]1(Cc2ccc(OC)cc2)[C@H]2c3cc(C(=O)N4CCCC4)n(CCc4c[nH]c5ccc(O)cc45)c3C[C@H]2CN1C(=O)c1ccccc1	1.39	-1.51	0.148	0.797	0.202	0.14	0.315	0.863	1.4	0.485	0.863	0.714 (inactive)	0.298	0.0409	0.774	2.05	0.441	1.34	-0.135	0.992
[N-]=[N+]=Nc1ccccc1[C@@H]1OC(c2ccc(OCCCO)cc2)=N[C@]1(Cc1ccccc1)C(=O)O	1.4	0.848	-0.529	1.57	0.886	0.0391	0.0659	0.135	1.35	1.7	0.893	0.008 (inactive)	0.136	-0.0068	0.62	1.23	-0.25	1.3	0.155	0.665
CCOC(=O)C1=C[C@@H](C(C)(C)C)N(S(=O)(=O)c2ccc(C)cc2)[C@H]1c1cccc2ccccc12	1.28	-2.28	-0.49	1.07	0.423	-0.0478	-0.156	-0.145	-0.281	0.657	0.261	0.592 (inactive)	0.0327	-0.101	0.312	1.76	0.0493	1.05	-0.516	1.05
[N-]=[N+]=Nc1ccccc1C[C@@]1(C(=O)NCCN2CCOCC2)N=C(c2ccc(OCCCO)cc2)O[C@@H]1c1ccccc1N=[N+]=[N-]	-0.241	-2.99	0.0057	1.94	0.455	0.0543	0.411	-0.406	1.08	1.74	0.832	-0.0662 (inactive)	0.351	-0.0211	0.556	2.51	0.865	1.3	-0.198	1.04
COc1cc2c(cc1O)C(C1CC1)N(Cc1cccc(OC(F)(F)F)c1)CC2 (stereo not given)	-1.05	-2.75	-0.116	-1.67	-0.453	-0.062	-0.0793	-0.147	0.108	-0.41	0.353	0.926 (inactive)	-0.0824	-0.0846	0.814	1.06	0.762	-0.316	0.13	-0.744
